From the supplement of paper PMC4840960

Tested on: E18 rat cortical neuron-glia co-culture
Assay: myelination (MBP fiber length per Olig2+ nucleus), % of 1 µM DAPT response (DMSO = 0) (% of DAPT); higher = more myelination, active = 50 or more
Conditions: 5 µM; treatment time: 8 days (DIV5-DIV13)
Outline: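 Myelination, expressed as continuous straight MBP fiber length per Olig2+ nucleus, was normalised to 0.1 % DMSO as 0 and a 1 µM positive control as 100. The cultures were primary E18 rat cortical co-cultures dissociated with papain and plated at 20,000 cells/well on poly-d-lysine/laminin-coated 96-well plates. They received library compounds at 1 or 5 µM in myelination medium between DIV5 and DIV13. Analysis covered four 10X fields per well in duplicate wells after 4 % paraformaldehyde fixation and immunostaining for MBP and Olig2 with DAPI.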

myelination, inactive:
COc1ccc(C(=O)NCc2ccc(OCCN(C)C)cc2)cc1OC [Itopride] -10.7
C#C[C@]1(O)CC[C@H]2[C@@H]3CCC4=CC(=O)CC[C@@H]4[C@H]3CC[C@@]21CC [Levonorgestrel] 0.485
CNCCCCOc1ccccc1Cc1ccccc1 [Bifemelane] -28.5
Cc1onc(-c2ccccc2)c1-c1ccc(S(N)(=O)=O)cc1 [Valdecoxib] -45.9
CC(Cc1ccccc1)(NC(=O)CN)c1ccccc1 (centres undefined) [Remacemide] -7.33
CO/N=C(\C(=O)N[C@@H]1C(=O)N2C(C(=O)O)=C(COC(C)=O)CS[C@H]12)c1csc(N)n1 [Cefotaxime] -10.3
CC(C(=O)O)c1ccc(-c2ccccc2)c(F)c1 (centres undefined) [Flurbiprofen] -13.6
CCn1cc(C(=O)O)c(=O)c2ccc(C)nc21 [Nalidixic Acid] -7.26
COc1ccc([C@@H]2Sc3ccccc3N(CCN(C)C)C(=O)[C@@H]2OC(C)=O)cc1 [Diltiazem] -20.8
Cc1cccc(C)c1OCC(C)N (centres undefined) [Mexiletine] 8.07
COc1ccc(-c2oc3c(CC=C(C)C)c(O[C@@H]4O[C@H](CO)[C@@H](O)[C@H](O)[C@H]4O)cc(O)c3c(=O)c2O[C@@H]2O[C@@H](C)[C@H](O)[C@@H](O)[C@H]2O)cc1 [Icariin] -5.53
CC(=O)/N=c1/sc(S(N)(=O)=O)nn1C [Methazolamide] -24.1
C[C@H](CCC(=O)O)[C@H]1CC[C@H]2[C@@H]3C(=O)C[C@@H]4CC(=O)CC[C@]4(C)[C@H]3CC(=O)[C@]12C [Dehydrocholic Acid] -14.2
CN(C)CCc1c[nH]c2ccc(Cn3cncn3)cc12 [Rizatriptan] -20.4
NS(=O)(=O)c1cc(C2(O)NC(=O)c3ccccc32)ccc1Cl (centres undefined) [Chlorthalidone] 7.87
COc1cc2nc(N(C)CCCNC(=O)C3CCCO3)nc(N)c2cc1OC (centres undefined) [Alfuzosin] -36.4
CCCCN1CCCC1CNC(=O)c1cc(C#N)c2ccccc2c1OC (centres undefined) [Nafadotride] -20.4
CC(C)(C)NC(=O)[C@H]1CC[C@H]2[C@@H]3CC[C@H]4NC(=O)C=C[C@]4(C)[C@H]3CC[C@]12C [Finasteride] -10.7
C[C@H]1c2cccc(O)c2C(=O)C2=C(O)[C@]3(O)C(=O)C(C(N)=O)=C(O)[C@@H](N(C)C)[C@@H]3[C@@H](O)[C@@H]21 [Doxycycline] -0.977
CCc1nn(CCCN2CCN(c3cccc(Cl)c3)CC2)c(=O)n1CCOc1ccccc1 [Nefazodone] 2
Cc1ccsc1C(=CCCN1CCC[C@@H](C(=O)O)C1)c1sccc1C [Tiagabine] -16.6
CC(C)(C)NCC(O)c1ccc(O)c(CO)c1 (centres undefined) [Albuterol] -17.3
C[C@]12CCC(=O)C=C1CC[C@@H]1[C@@H]2[C@@H](O)C[C@@]2(C)[C@H]1CC[C@]2(O)C(=O)CO [Hydrocortisone] -10.2
CC(C)c1ccc2oc3nc(N)c(C(=O)O)cc3c(=O)c2c1 [Amlexanox] 0.757
OC(c1cc(C(F)(F)F)nc2c(C(F)(F)F)cccc12)C1CCCCN1 (centres undefined) [Mefloquine] -31.7
Cc1sc(N)c(C(=O)c2cccc(C(F)(F)F)c2)c1C -12
NS(=O)(=O)c1cc2c(cc1Cl)N=CNS2(=O)=O [Chlorothiazide] 6.93
c1ccc2c(CC3=NCCN3)cccc2c1 [Naphazoline] 14
CCCNC(C)C(=O)Nc1ccccc1C (centres undefined) [Prilocaine] 9.24
Cc1ncc([N+](=O)[O-])n1CCO [Metronidazole] -10.1
O=C1CC2(CCCC2)CC(=O)N1CCNCC1COc2ccccc2O1 (centres undefined) [Binospirone] -17.9
c1ccc2c(c1)CCCC2C1=NCCN1 (centres undefined) [Tyzine] -2.07
Cc1cccc(Nc2ccncc2S(=O)(=O)NC(=O)NC(C)C)c1 [Torsemide] -4.35
O=C1N(c2ccccc2)c2ccccc2C1(Cc1ccncc1)Cc1ccncc1 [Linopirdine] -12
c1cnc(N2CCN(Cc3ccc4c(c3)OCO4)CC2)nc1 [Piribedil] -35.6
CN1CCN(c2c(F)cc3c(=O)c(C(=O)O)cn4c3c2SCC4)CC1 [Rufloxacin] -35.3
OC[C@H]1O[C@@H](Oc2cc(O)cc(/C=C/c3ccc(O)cc3)c2)[C@H](O)[C@@H](O)[C@@H]1O [Polydatin] -3.53
CC[C@H](C)C(=O)O[C@H]1C[C@H](O)C=C2C=C[C@H](C)[C@H](CC[C@@H](O)C[C@@H](O)CC(=O)O)[C@H]21 [Pravastatin] -17.4
COc1ccc(OC)c(C(O)CNC(=O)CN)c1 (centres undefined) [Midodrine] -8.37
